The record followed here is PubChem BioAssay AID488969 (Vanderbilt High Throughput Screening Facility, 2010).

Over roughly 110,000 compounds, “z-score” has its median near -0.1; the highest 2% begin near 2. The list comes from a sample in which the highest values are over-represented; it also holds similar structures and randomly drawn compounds. The source made the active and inactive calls.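 How the source made its calls: active means z-score in the third read window above 3 or below -3; inactive means the rest.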

The target in this assay is Metabotropic glutamate receptor 8 (Rattus norvegicus) (UniProt P70579). The experiment in a line: rat mGluR8 modulators via GIRK flux, primary screen, cell-based, thallium flux, HTS (AID 488969). The following applies: HEK293 rat mGluR8, GIRK (G protein-gated inwardly rectifying potassium channel) thallium flux, FluoZin2; at 10 µM; stronger effect = higher value; submaximal glutamate (EC20) added with thallium.
Sequence of Metabotropic glutamate receptor 8 (Rattus norvegicus) (P70579 whole entry, looked up): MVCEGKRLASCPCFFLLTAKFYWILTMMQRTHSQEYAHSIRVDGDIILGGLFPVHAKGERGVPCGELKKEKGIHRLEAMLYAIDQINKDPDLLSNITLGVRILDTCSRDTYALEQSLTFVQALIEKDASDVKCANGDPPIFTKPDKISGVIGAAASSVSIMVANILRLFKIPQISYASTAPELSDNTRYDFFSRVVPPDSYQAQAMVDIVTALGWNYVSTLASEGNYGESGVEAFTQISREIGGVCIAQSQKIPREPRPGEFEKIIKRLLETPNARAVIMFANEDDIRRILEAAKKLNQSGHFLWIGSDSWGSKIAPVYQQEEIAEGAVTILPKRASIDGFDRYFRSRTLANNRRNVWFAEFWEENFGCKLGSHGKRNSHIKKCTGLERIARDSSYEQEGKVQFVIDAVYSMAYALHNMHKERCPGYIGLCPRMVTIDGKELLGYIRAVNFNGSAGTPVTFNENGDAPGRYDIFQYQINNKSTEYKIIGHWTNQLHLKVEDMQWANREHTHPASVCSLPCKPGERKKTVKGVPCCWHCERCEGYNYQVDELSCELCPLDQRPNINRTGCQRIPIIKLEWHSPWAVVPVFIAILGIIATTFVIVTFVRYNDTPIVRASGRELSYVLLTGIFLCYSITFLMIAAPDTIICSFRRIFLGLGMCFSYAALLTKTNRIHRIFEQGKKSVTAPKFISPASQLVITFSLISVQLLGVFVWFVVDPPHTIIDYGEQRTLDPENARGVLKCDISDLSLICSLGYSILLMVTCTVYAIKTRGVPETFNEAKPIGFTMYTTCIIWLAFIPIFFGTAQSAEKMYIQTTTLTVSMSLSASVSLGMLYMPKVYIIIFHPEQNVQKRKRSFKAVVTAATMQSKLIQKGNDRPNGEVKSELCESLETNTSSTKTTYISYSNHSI
In turn, `CCOC(=O)c1csc(NC(=O)Nc2cccc(Cl)c2)n1` yielded a z-score of -0.0455.
The same measure for `CCCCNC(=S)Nc1ccc([N+](=O)[O-])cc1`: 2; for `Cc1c(Cl)cccc1-n1ccnc1SCC(=O)O`: -0.317.
The compound `CCn1c(=S)[nH]c2nc3c(cc2c1=O)CCCC3` showed a z-score of 2.31.
The same measure for `Cc1ccc(C(=O)O/N=C\c2ccc(N3CCOCC3)c([N+](=O)[O-])c2)cc1`: -0.0662.
The result for `CCOc1ccc(-c2nc(-c3ccc(OC)cc3)no2)cc1OCC` reads 2.87; that for `COc1cc(/C=N/NC(=O)C(=O)Nc2ccccn2)ccc1O`, -0.198; that for `CC(=O)C1=C(C)NC(SCc2ccc(C#N)cc2)=C(C#N)C1c1ccco1` (stereo unspecified), 5.85 (active).
The same measure for `CS(=O)(=O)c1ccc2nc(NC(=O)C3COc4ccccc4O3)sc2c1` (stereo unspecified): 0.303; for `CC(C)N(Cc1nc(-c2ccccc2)no1)C(=O)CCCN1C(=O)c2ccccc2C1=O`: -0.305; for `CCC(=O)Nc1ccc(Cl)c(NC(=O)C(C)C)c1`: 0.418.
Consider `Cc1nc2sccn2c(=O)c1Br`, for which the z-score came to 0.0767.
The same measure for `COc1ccc(/C=C(\C#N)C(=O)Nc2cccnc2)cc1`: -0.0907; for `O=C(NCCN1CCCC1)c1ccc2c(=O)n(CCc3ccccc3)c(=O)[nH]c2c1`: 1.17.
The result for `CC12CCC(C(=O)N(CSC(=S)N/N=C\c3ccccc3)C1=O)C2(C)C` (stereo unspecified) reads 16.4 (active); that for `CCc1nc(C)ccc1OC(=O)C12CC3CC(CC(C3)C1)C2`, 0.238.
The result for `CN(C)S(=O)(=O)c1cc(C(=O)O)c(NC2CCCCC2)cc1Cl` reads -2.9.
Regarding `COC(=O)C1=NN(C(=O)c2ccc(Cl)cc2)C(O)(c2ccccc2)C1` (stereo unspecified), the z-score is 11.5 (active).
The result for `CC(C)(C)C(C(Oc1ccc(Cl)cc1)n1cncn1)n1nnnc1C(c1cccc(Cl)c1)N1CCCCC1` (stereo unspecified) reads 0.12; that for `Cc1cc(NC(=O)Nc2ccccc2)n(-c2ccccc2)n1`, 10.5 (active); that for `COc1ccc(OC)c(/C(O)=C/C(=O)C(=O)Nc2cc(C)cc(C)c2)c1`, 0.571.
The result for `O=c1cc(CO)occ1OCc1cccc(C(F)(F)F)c1` reads 0.0103.
For `COc1ccc(OC)c(NC(=O)CSc2nc(C)cs2)c1`, the z-score amounted to 0.389.
The same measure for `Cc1ccc(S(=O)(=O)Cc2nc3ccccc3c(=O)[nH]2)cc1`: -0.19; for `CCOC(=O)N1CCN(C(=O)CN(c2cc(Cl)ccc2OC)S(=O)(=O)c2ccccc2)CC1`: -0.359; for `COC(=O)C1=C(C)NC(C)=C(C(=O)OC)C1C(=O)OCC(=O)N1c2ccccc2CC1C` (stereo unspecified): 0.131.
The result for `CNS(=O)(=O)c1ccc(NC(=O)c2nc3nc(C)cc(C(F)F)n3n2)cc1` reads -0.548; that for `COc1ccc(CNC(=O)C2CCCN(c3nc4ccccc4o3)C2)c(OC)c1` (stereo unspecified), 0.18; that for `COc1ccc(-c2c3c([nH]c(=S)c2C#N)CCC3)cc1`, 2.17.
For the compound `Cc1ccc(C)c(Cn2nnc3c(=O)[nH]c(C4CCCN(C(=O)C5CCCCC5)C4)nc32)c1` (stereo unspecified), the z-score stood at -0.651.
Take `CC1=C/C(=N\NC(=O)c2ccccc2)CC1`: the z-score is -0.0871.
The same measure for `O=C(COc1ccc(Cl)cc1Cl)NC(=O)N1CCCCC1`: 1.09; for `Cc1ccccc1NC(=S)/C(=C(\[O-])c1ccc(C)c([N+](=O)[O-])c1)[n+]1ccccc1`: 0.013.
As for `CC12CCC(C(=O)N(c3ccccc3Cl)C1=O)C2(C)C` (stereo unspecified), the z-score was 0.208.
The same measure for `Cc1sc(-n2c(C)cc(/C=C3\SC(=S)NC3=O)c2C)c(C#N)c1C`: 2.26.
In turn, `CCn1cc(C(=O)NC(=S)Nc2sc3c(c2C(=O)OC)CCCCCC3)cn1` gave a z-score of -0.247.
The result for `CCOC(=O)NCc1ccc(S(=O)(=O)Nc2ccc(C)cc2)cc1` reads 0.21.
Regarding `O=C1CCCC(=O)C1=C1SCCCS1`, the z-score was -0.18.
The same measure for `CCOC(=O)N1CCC(N2C(=O)c3ccccc3C2Nc2ccc3c(C)cc(=O)oc3c2)CC1` (stereo unspecified): 4.01 (active); for `Cc1cc(NS(=O)(=O)c2ccc(NC(=S)NC(=O)c3ccc(F)cc3)cc2)no1`: -0.0103; for `CC(NC(=O)COc1ccccc1-c1ccccc1)c1ccccc1` (stereo unspecified): -0.192.
The result for `CCCc1ncc(C(O)c2cccc3ccccc23)n1C` (stereo unspecified) reads 0.327; that for `O=S(=O)(N/N=C/c1ccc(OC2CSC2)cc1)c1ccccc1`, -0.00217.
Regarding `CCC(C(=O)NC1CCCC1)N(C(=O)Cn1nnc(-c2ccc(C)cc2)n1)C1CCCC1` (stereo unspecified), the z-score is -0.114.
The same measure for `N#Cc1cnc(SCC(=O)c2ccccc2)nc1N`: 0.0176; for `CCOC(=O)c1cc(C(C)=O)c(=O)n(C)c1N`: -0.198; for `CC1CCC(NC(=O)Cn2c(=O)[nH]c3ccsc3c2=O)CC1` (stereo unspecified): -0.274.
The result for `COc1cc2cc(C#N)c(SCC(=O)N3CCOCC3)nc2cc1OC` reads 0.593.
In turn, `Cc1cccc(/C=N/n2c(-c3ccccn3)n[nH]c2=S)c1` had a z-score of -0.174.
The result for `O=S(=O)(Nc1ccc(Cc2ccncc2)cc1)c1cccs1` reads -0.0895; that for `COc1ccccc1NC(=O)CC1COc2ccccc2O1` (stereo unspecified), 0.0423; that for `COc1ccc(S(=O)(=O)n2nc(-c3ccc(Cl)cc3)cc2N)cc1OC`, -0.0966.
As for `COc1ccc(NC(=S)NNC(=O)COc2ccc(Cl)cc2Cl)cc1`, the z-score amounted to 2.95.
The result for `COc1ccc(CCNC(=O)c2nonc2N)cc1` reads -0.242; that for `COC(=O)CC1COc2ccccc2N1C(=O)c1ccc(C(C)(C)C)cc1` (stereo unspecified), -0.191.
`CC(=O)C1=C(c2ccccc2)NC(=O)NC1c1ccccc1OCC#N` (stereo unspecified) had a z-score of 1.96.
`CCOC(=O)CC1=CSC2=NS(=O)(=O)CCN12` displayed a z-score of -0.784.
The result for `O=C1CC(C(F)(F)C(F)(F)C(F)(F)F)=Nc2ccccc2N1` reads 3.4 (active).
For the compound `CN1/C(=C/C2CC(=O)N(c3ccc([N+](=O)[O-])cc3)C2=O)C(C)(C)c2ccccc21` (stereo unspecified), the z-score is -0.329.
The result for `CCCN(Cc1ccc(N(C)C)cc1)CC1CC1` reads -0.858; that for `COC(=O)C1=C(C)NC(=O)/C1=C\c1cccs1`, -0.512; that for `COc1ccc(/C=N/NC(=O)CSc2nnc(CCCc3ccc(OC)c(C)c3)o2)cc1`, -0.18.
`O=C(CCNC(=O)c1ccccc1Cl)Nc1cccc(C(F)(F)F)c1` registered a z-score of -0.204.
The same measure for `CN(C)C=NC(=O)c1ccc([N+](=O)[O-])c(CS(=O)(=O)c2ccc(Cl)cc2)c1`: -0.0395.
The same measure for `COc1ccc(N(C(=O)Cc2cccs2)C(C(=O)NC2CCCCC2)c2cccn2C)cc1` (stereo unspecified): -0.0427; for `CN1CCN(Cc2nc3c(c(=O)[nH]c(=O)n3C)n2CCc2ccccc2)CC1`: -0.00916; for `O=C(N/N=C/c1cccs1)c1cccs1`: 0.0886.
As to `C/C(=N\NC(=O)COc1ccc(C(C)(C)C)cc1)c1ccc(-n2ccnc2)cc1`, the z-score is 0.123.
`O=C(Nc1ccon1)c1ccc(Br)o1`: the z-score came to -0.216.
The result for `COc1ccc(C)cc1S(=O)(=O)N(C)CC(=O)N1CCCCCC1` reads -0.534; that for `CC(C)NC(=O)C1CCN(C(=O)C(C(=O)c2ccccc2)n2cc(Cl)ccc2=O)CC1` (stereo unspecified), 0.609.
The same measure for `CCC1CCCCN1CCCn1c(=S)[nH]c2ccccc2c1=O` (stereo unspecified): 7.04 (active); for `CNC(=S)N/N=C/c1ccc(C(C)C)cc1`: 3.01 (active); for `O=C(NC(=S)Nc1ccccn1)c1cncc(Br)c1`: 0.829.
The result for `Cc1ccc(Cn2c(SCC(=O)N/N=C/c3ccc(C)o3)nc3ccccc32)cc1` reads -0.169.
Compound `COC(=O)[C@H](C)NC(=O)Nc1cccc(C)c1` showed a z-score of -0.0554.
The same measure for `Cc1cc(C)cc(NC(=O)Cn2cc3c(n2)CCCCC3)c1`: 5.95 (active); for `CC(=O)NCC(=O)N(c1ccccc1)C1(C(=O)NC2CCCCC2)CCCCC1`: 0.432; for `C/C(=N/NC(=S)Nc1ccccc1)c1ccc2c(c1)OCO2`: 7.92 (active).
The result for `CCOc1ccc(N(CC(=O)N2CC=C(c3ccccc3)CC2)S(=O)(=O)c2c(C)noc2C)cc1` reads -0.285; that for `C=C(C)c1cccc(C(C)(C)NC(=O)N2CC(C)OC(C)C2)c1` (stereo unspecified), -0.0325.
The result for `CCOc1ccc2nc(N3C(=O)/C(=C/c4ccccc4)NC3=S)sc2c1` reads 3.66 (active).
Regarding `C1=C(CCNCC2CC2)CCCC1`, the z-score is 0.204.
The result for `COc1ccc(CCN(Cc2cccs2)S(=O)(=O)c2ccc(S(=O)(=O)N3CCC(C)CC3)cc2)cc1OC` reads -0.101; that for `O=C(c1cc2sccc2n1Cc1ccccc1)N1CCCc2ccccc21`, -0.795.
The same measure for `COc1ccc(Nc2nc(N)nc(COc3ccc(OC)cc3)n2)cc1`: -0.113; for `Cc1ccc(NC(=O)COC(=O)/C=C/c2ccco2)cc1S(=O)(=O)N(C)C`: 1.23.
The result for `Cc1ccc2cccc(NC(=S)NC(=O)c3ccn(C)n3)c2n1` reads 6.02 (active).
The compound `CCN1CCN(C(=O)CN2C(=O)c3cccc4cccc2c34)CC1` gave a z-score of -0.191.
`CCOC(=O)Nc1ccc(OC)cc1S(=O)(=O)N1CCCCC1` had a z-score of 0.612.
The same measure for `CCOC(=O)/C(C#N)=C/c1cc2ccccc2nc1Cl`: -0.3; for `Cn1c2ccccc2c(=O)c2c(=O)n(-c3ccccc3)c(C3CCCCC3)nc21`: -1.31.
The same measure for `CC(C)(C)NS(=O)(=O)c1ccc2c(c1)oc(=O)c1cc(S(=O)(=O)NC(C)(C)C)ccc12`: -0.0322; for `CCCCn1c(SCC(=O)/C(C#N)=C(\C)N)nc2ccccc2c1=O`: 5.63 (active); for `CC(CCc1ccccc1)NC(=O)COC(=O)C1=COCCO1` (stereo unspecified): 0.664.
The result for `O=C(/C=C/c1ccc(S(=O)(=O)N2CCOCC2)cc1)NCc1ccccc1` reads -0.687; that for `CSc1ccc(/C=N/NC(=O)CNc2cccc3ccccc23)cc1`, 0.3.
For the compound `O=C(NC(=S)Nc1ccccc1N1CCCCC1)c1cccs1`, the z-score was -0.0387.
Compound `Cc1cc2occ(CC(=O)NC3CCCc4ccccc43)c2cc1C` (stereo unspecified) registered a z-score of 0.0042.
The result for `CC(c1ccco1)N(C(=O)c1ccccc1NS(=O)(=O)c1ccc(Cl)c([N+](=O)[O-])c1)c1ccccn1` (stereo unspecified) reads 0.843; that for `Cc1ccc(C(=O)NC(=S)Nc2ccccc2C(F)(F)F)cc1C`, 5.48 (active); that for `O=C(CSCCc1ccccn1)Nc1ccc(Br)cn1`, -0.0969.
The same measure for `Cc1cc(C(=O)N2CCN(CCc3ccccc3)CC2)no1`: 8.2 (active); for `COc1ccc(S(=O)(=O)Nc2ccccc2C(=O)NCc2ccco2)cc1`: -0.614; for `COc1ccc(C(=O)COC(=O)CNC(=O)c2cc(OC)cc(OC)c2)cc1`: -0.208.
`COc1ccc(C)cc1NC(=O)c1ccccc1NS(=O)(=O)c1cccc2cccnc12`: the z-score worked out at 2.02.
The result for `C/C(=N\NC(=O)c1c(Cl)c(C)nn1C)c1cccc(NC(=O)COc2ccccc2)c1` reads -0.103.
The result for `Fc1ccc(Cn2nnnc2CN2CCN(C3CCCCC3)CC2)cc1` reads 0.354; that for `O=C1CCCc2c1cc(C(=O)NC1CCSC1=O)c(=O)n2-c1ccccc1` (stereo unspecified), -0.276; that for `CCSc1nnc(NC(=O)[C@@H](NC(=O)c2ccccc2)C(C)C)s1`, -0.168.
The compound `Cc1nc2cc(Nc3nnc(-c4ccccc4)c4ccccc34)ccc2n1C` returned a z-score of -0.174.
